Source: PubChem
Hits are enriched below; roughly 11% of the tested compounds scored in any of these assays.
JMJD2E inh: JMJD2E (human) inhibition; JMJD2E catalytic domain, FDH-coupled NADH fluorescence (FDH is formaldehyde dehydrogenase); AID 2147; hit rate 1.6% among 230,000; Potency, µM (titrated, usually from 57.1 µM), for the others: top-dose activity change, negative = inhibition, most hits filed as inhibitors;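 note: potency is the fitted concentration of half-maximal effect; 0% = wells with enzyme and -100% = buffer wells without enzyme; nearly all actives have a fitted effect of over 50% in size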
Target sequence (B2RXH2 1-337 limits assumed): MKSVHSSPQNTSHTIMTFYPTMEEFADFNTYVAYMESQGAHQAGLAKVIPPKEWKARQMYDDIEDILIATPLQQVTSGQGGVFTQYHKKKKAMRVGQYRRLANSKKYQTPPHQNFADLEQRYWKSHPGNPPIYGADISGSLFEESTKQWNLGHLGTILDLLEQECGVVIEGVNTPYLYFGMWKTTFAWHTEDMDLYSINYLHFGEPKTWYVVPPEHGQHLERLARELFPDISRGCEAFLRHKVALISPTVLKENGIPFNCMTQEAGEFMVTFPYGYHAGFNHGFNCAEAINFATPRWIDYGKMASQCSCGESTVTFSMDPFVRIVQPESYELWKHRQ
PNC assembly inh: inhibitors of perinucleolar compartment assembly; activity change (PNC), negative = inhibition, % at 10 µM; AID 2417; hit rate 3.1% among 140,000; PC3M PTB-GFP, PNC prevalence imaging, 16 h; hits give low values;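 active = readout at or below -70, meaning at least 70% loss of cells showing the perinucleolar compartment, a nuclear body marking cancer cells; inconclusive = readout between -30 and a set limit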;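 note: plate controls were DMSO wells for no effect and camptothecin positive control wells for full effect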
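Compounds are pinned in duplicate onto adhered PC3M cells stably expressing GFP-tagged PTB and incubated 16 h at 37 C. Cells are then fixed, nuclei stained with Hoechst, and PNC-positive cells counted.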
HPGD inh: blocks human HPGD enzyme activity; AID 894; P15428; hit rate 4.3% among 150,000; Potency, µM, for the others: top-dose activity change, negative = inhibition, most hits filed as inhibitors; purified HPGD, NADH fluorescence kinetic, PGE2 substrate; note: potency is the fitted concentration of half-maximal effect
Target sequence (P15428 whole entry, looked up): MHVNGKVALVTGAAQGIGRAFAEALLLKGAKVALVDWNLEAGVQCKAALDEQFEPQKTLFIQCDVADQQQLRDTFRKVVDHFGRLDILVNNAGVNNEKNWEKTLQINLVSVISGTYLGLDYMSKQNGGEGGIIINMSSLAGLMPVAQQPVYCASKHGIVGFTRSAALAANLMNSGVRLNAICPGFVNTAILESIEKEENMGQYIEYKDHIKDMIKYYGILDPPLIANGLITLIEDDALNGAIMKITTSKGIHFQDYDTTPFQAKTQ
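20 nM HPGD preincubated 15 min at room temperature with compound in 50 mM Tris-HCl pH 8, 0.01% Tween 20. Started with 1 mM NAD+ and 30 uM prostaglandin E2; NADH fluorescence (360/450 nm) read 5 times over 30-s intervals, last minus first.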
ALDH1A1 block: blocks purified human ALDH1A1 activity; P00352; Purified ALDH1A1, NADH fluorescence, propionaldehyde substrate; Potency, µM (doses to about 75.3 µM), for inactives: top-dose activity, negative = inhibition, hits mostly inhibitors; hit rate 7.3% among 220,000; AID 1030;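 note: potency is the fitted concentration of half-maximal effect; plate controls were no enzyme wells and a reference inhibitor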
Numbers without * were called inactive; ? = inconclusive; · = no result given; [ ] = remark or other dose. Unless noted, calls come from the whole dose curve; as a rule, active = well fitted inhibition curve with a large enough effect (not every such curve was filed as active); inconclusive = small, poorly fitted or top-dose-only effect, or another doubt; inactive = no such curve, though single readings can be large or run the other way. Unless noted, % is set by controls: 0 for no effect and ±100 for the full control effect.

SMILES	JMJD2E inh	PNC assembly inh	HPGD inh	ALDH1A1 block
CC(C)(C)NC(=O)CSc1nsc(SCC(=O)NC(C)(C)C)c1C#N	-3.0%	24.9	-12.9%	5.8%
Cc1ccc(/C=N/NC(=O)c2cccnc2)o1	-1.7%	·	·	-22.9%
CCn1c(SCC(=O)N/N=C/c2ccc(C)o2)nnc1-c1ccc(C)cc1	5.3%	-19.4	-17.5%	?
COC(=O)c1cc(C#N)c(SCc2ccccc2)nc1C	0.8%	?	-28.9%	?
Nc1[nH]c(=S)[nH]c(=O)c1N=Nc1c(Br)cc(S(N)(=O)=O)cc1Br	·	·	-8.7%	-1.3%[13.5 µM]
COc1ccc(-n2c(SCC(=O)Nc3ccccc3)nnc2-c2ccc(NS(=O)(=O)c3ccc(C)cc3)cc2)cc1	-9.8%	29.3	-2.5%	10.8%
COc1ccccc1-n1c(C)cc(C=O)c1C	-14.1%	2.0	-6.5%	14.1µM*
COCc1cc(C)nc2sc(C(=O)NN)c(-n3cccc3)c12	43.5%	·	·	0.501µM*
Cc1ccccc1NC(=S)NCc1ccccc1	?	?	28.2µM*	1.7%
COC(=O)c1cc(C(=O)OC)cc(N2C(=O)CC(NNC(=O)c3ccccc3Cl)C2=O)c1 (stereo unspecified)	-134.8%	-99.4*	-15.4%	?
CC(=O)N1CCc2ccc(C(=O)CN3CCN(c4cccc(C)c4C)CC3)cc21	-5.4%	-3.5	-24.4%	8.91µM*
O=C(NCc1cccs1)C1CCN(c2ccc(S(=O)(=O)N3CCOCC3)cc2Cl)CC1	8.1%	-124.1*	-20.6%	-0.1%
CC(OC(=O)c1nn(C)c(=O)c2ccccc12)C(=O)NCc1ccc2c(c1)OCO2 (stereo unspecified)	0.2%	-22.8	20µM*	?
CCCCC(=O)NC(=S)Nc1c(C)cc(Br)cc1C	-1.6%	33.2	?	11.2µM*
CCC(CC)C(=O)Nc1cccc(C(=O)NCc2ccco2)c1	-6.4%	-115.3*	-3.8%	-14.7%
O=C(c1cnccn1)N1CCC2(CC1)CN(Cc1cc(C(F)(F)F)cc(C(F)(F)F)c1)C2	·	·	-1.2%	4.1%
NCC1CCC(N)C(O[C@@H]2C(O)[C@H](O[C@H]3OC(CO)C(O)C(N)C3O)[C@@H](N)C[C@H]2N)O1 (stereo partly specified)	5.7%	·	-3.5%	-4.8%
CN(C)c1ccc(C2(O)C(=O)c3ccccc3C2=O)cc1	10.6%	-22.3	-7.2%	-5.5%
COc1cc(NCCCCCCCN)c2ncccc2c1	7.8%	?	-11.7%	3.55µM*
Cc1csc(SC(C)c2nc3scc(-c4ccccc4)c3c(=O)[nH]2)n1 (stereo unspecified)	-14.4%	·	·	·
CCOC(=O)c1c(-n2c(C)cc(C=O)c2C)sc2c1CCCC2	-0.5%	74.4	0.0%	?
COc1cc(C(=O)NCCNC(=O)C2CCCNC2=O)cc(OC)c1OC (stereo unspecified)	17.8%	·	·	·
Fc1ccccc1C(c1nnnn1C1CCCC1)N1CCN(Cc2ccccc2)CC1 (stereo unspecified)	7.1%	-22.7	1.9%	?
CC1=C(C(=O)Nc2ccccn2)C(c2ccc(Br)cc2)NC(=S)N1 (stereo unspecified)	-4.7%	?	-6.5%	0.708µM*
CC(Sc1nnnn1-c1ccccc1)C(=O)Nc1ccc(Cl)cn1 (stereo unspecified)	-0.2%	12.9	-11.9%	5.01µM*
SMILES	JMJD2E inh	PNC assembly inh	HPGD inh	ALDH1A1 block
CCCc1cc(=O)[nH]c(SCC(=O)N2CCN(S(=O)(=O)c3ccc(Cl)cc3)CC2)n1	5.6%	55.8	-10.6%	?
C=CCn1c(SC2CCOC2=O)nc2sc(C)c(C)c2c1=O (stereo unspecified)	1.5%	-80.4*	-25.8%	1.9%
CC1=C(C(=O)OCc2ccccc2)C(c2ccccc2)NC(=O)N1CCCCCC(=O)O (stereo unspecified)	3.5%	-80.2*	-10.2%	-0.1%
O=C(O)c1cncc(C#CCC2CCCCC2)c1	3.4%	·	·	·
COC(=O)CCSC(=S)N1CCOCC1	-2.2%	·	·	·
Cn1c(=O)n(C)c2cc([N+](=O)[O-])c(N3CCN(CCO)CC3)cc21	5.5%	·	·	-2.3%
O=C1NC(=S)N/C1=C\c1ccccc1OCc1ccc(C(=O)O)cc1	-16.7%	·	·	·
O=C(Cc1cccs1)N1CCC(c2nc3c(nnn3Cc3ccc(F)cc3)c(=O)[nH]2)CC1	1.7%	?	14.1µM*	-6.1%
COCCNc1nc(-c2ccoc2)nc2ccccc12	·	·	·	-11.8%
O=C(CSc1nnc(C2COc3ccccc3O2)o1)N1CCCC1 (stereo unspecified)	-7.2%	·	·	?
CC(=O)c1ccc(NC(=O)c2ccc(COc3ccccc3[N+](=O)[O-])o2)cc1	1.5%	36.8	-21.9%	-5.2%
COc1ccc2nc(NC(=O)CSc3nc(C)cc(=O)[nH]3)sc2c1	-4.1%	-7.2	28.2µM*	?
O=C(c1ccco1)N1CCN(C(=O)c2cccc3c2C(=O)N(Cc2cccnc2)C3)CC1	-12.1%	?	-3.6%	?
Cc1cccc(C(=O)c2cnc3ccccc3c2-c2ccccc2)c1	-0.1%	-8.0	?	12.6µM*
CCOC(=O)C1(CC)NC(c2ccco2)C2C(=O)N(c3ccc(C)cc3)C(=O)C21 (stereo unspecified)	-0.7%	-10.6	-12.7%	14.1µM*
CCc1nnc(NC(=O)CC(CN(C)S(=O)(=O)c2ccccc2)c2ccccc2)s1 (stereo unspecified)	2.1%	-6.2	-5.0%	-6.8%
CC(=O)c1cc(F)c(N2CCN(C(=O)C(C)(C)C)CC2)cc1C	-1.4%	-4.9	-16.6%	15.8µM*
CC1CCc2c(C(=O)Nc3nccs3)csc2C1 (stereo unspecified)	-17.0%	9.6	7.08µM*	1.7%
CCOC(=O)c1ccc([N+](=O)[O-])cc1NC(C)=O	14.4%	-92.3*	3.9%	12.3%
COc1ccc(Cl)cc1C(=O)Nc1cccc(-c2ccc3nncn3n2)c1	14.1µM*	·	·	1.0%
CCc1n[nH]c(=S)n1/N=C/c1ccc(N(CC)CC)cc1	?	·	·	10µM*
O=C(NNC1CC(=O)N(c2ccccc2)C1=O)c1ccccc1Cl (stereo unspecified)	2.4%	·	·	8.3%
CCN1CCc2c(OCC(=O)N3CCC(C)CC3)cccc2C1=O	3.3%	·	·	3.9%
Cc1ccc(NC(=S)N(C)C)cc1C	-6.2%	·	·	·
Cc1c(O)nc(SC2CC(=O)N(c3ccccc3)C2=O)[nH]c1=O (stereo unspecified)	3.0%	29.6	-14.2%	?
SMILES	JMJD2E inh	PNC assembly inh	HPGD inh	ALDH1A1 block
CCOC(=O)CSc1nnc(CNC(=O)c2ccc(S(=O)(=O)N3CCCC3)cc2)n1C	-5.1%	25.8	-1.7%	18.9µM*
O=C(NCCCN1CCOCC1)c1sc2cc([N+](=O)[O-])ccc2c1Cl	?	·	·	7.94µM*
NCC1OC(OC2C(N)CC(N)[C@@H](O)[C@@H]2OC2O[C@H](CO)[C@@H](O[C@@H]3OC(CN)C(O)C(O)C3N)C2O)C(N)C(O)C1O (stereo partly specified)	6.9%	·	-11.2%	3.3%
O=C(O)c1ccc(CSc2n[nH]c(-c3ccco3)n2)cc1	-10.0%	24.8	2.82µM*	?
CCOC(=O)c1c(C)[nH]c(/C(C)=N/O)c1C	?	-1.9	?	-14.1%
CCC(CC)C(=O)c1c[nH]c(C(=O)N2CCN(c3ccccc3)CC2)c1	-16.0%	·	·	3.8%
Cc1ccc2nc(SCC(=O)c3ccc4c(c3)OCO4)[nH]c2c1	-7.7%	25.8	-11.1%	?
O=C(NCCCn1ccnc1)c1nn2c(C(F)(F)F)cc(-c3ccccc3)nc2c1Cl	5.2%	·	·	6.1%
COc1ccc(NC(=O)N2CC3(CCN(C(=O)c4c(C)noc4C)CC3)C2)cc1	·	·	-22.0%	?
COc1ccc(NC(=O)c2ccc(NCCN3C(=O)CCC3=O)c([N+](=O)[O-])c2)cc1	-12.0%	·	·	-10.9%
O=C(NC(=S)Nc1cc([N+](=O)[O-])ccc1O)c1cccnc1	-1.2%	·	·	10µM*
O=C(CSc1nc2scc(-c3ccco3)c2c(=O)n1-c1ccccc1)N1CCOCC1	-26.4%	-18.3	-12.7%	?
COc1ccc(C(=O)O/N=C(\N)c2ccccc2)c(OC)c1	2.6%	2.7	14.1µM*	?
CC(CNC(=O)CC(C)(C)C)NC(=O)CC(C)(C)C (stereo unspecified)	9.6%	9.9	-15.4%	5.8%
